Source: article PMC4336329 (PLoS ONE, 2015)
The whole screen tested about 310,000 compounds, of which about 14,000 (4.5%) showed an effect of 50% or more. The effect is printed as a negative number. Many of the other results were omitted from the sample, so strong results are more common in it than they were.

molecular target: human ether-à-go-go-related gene (hERG) potassium channel (human, UniProt Q12809); assay: primary screen, population patch clamp on CHO cells stably expressing hERG; higher = less effect of the substance
Sequence (Q12809 whole entry, looked up): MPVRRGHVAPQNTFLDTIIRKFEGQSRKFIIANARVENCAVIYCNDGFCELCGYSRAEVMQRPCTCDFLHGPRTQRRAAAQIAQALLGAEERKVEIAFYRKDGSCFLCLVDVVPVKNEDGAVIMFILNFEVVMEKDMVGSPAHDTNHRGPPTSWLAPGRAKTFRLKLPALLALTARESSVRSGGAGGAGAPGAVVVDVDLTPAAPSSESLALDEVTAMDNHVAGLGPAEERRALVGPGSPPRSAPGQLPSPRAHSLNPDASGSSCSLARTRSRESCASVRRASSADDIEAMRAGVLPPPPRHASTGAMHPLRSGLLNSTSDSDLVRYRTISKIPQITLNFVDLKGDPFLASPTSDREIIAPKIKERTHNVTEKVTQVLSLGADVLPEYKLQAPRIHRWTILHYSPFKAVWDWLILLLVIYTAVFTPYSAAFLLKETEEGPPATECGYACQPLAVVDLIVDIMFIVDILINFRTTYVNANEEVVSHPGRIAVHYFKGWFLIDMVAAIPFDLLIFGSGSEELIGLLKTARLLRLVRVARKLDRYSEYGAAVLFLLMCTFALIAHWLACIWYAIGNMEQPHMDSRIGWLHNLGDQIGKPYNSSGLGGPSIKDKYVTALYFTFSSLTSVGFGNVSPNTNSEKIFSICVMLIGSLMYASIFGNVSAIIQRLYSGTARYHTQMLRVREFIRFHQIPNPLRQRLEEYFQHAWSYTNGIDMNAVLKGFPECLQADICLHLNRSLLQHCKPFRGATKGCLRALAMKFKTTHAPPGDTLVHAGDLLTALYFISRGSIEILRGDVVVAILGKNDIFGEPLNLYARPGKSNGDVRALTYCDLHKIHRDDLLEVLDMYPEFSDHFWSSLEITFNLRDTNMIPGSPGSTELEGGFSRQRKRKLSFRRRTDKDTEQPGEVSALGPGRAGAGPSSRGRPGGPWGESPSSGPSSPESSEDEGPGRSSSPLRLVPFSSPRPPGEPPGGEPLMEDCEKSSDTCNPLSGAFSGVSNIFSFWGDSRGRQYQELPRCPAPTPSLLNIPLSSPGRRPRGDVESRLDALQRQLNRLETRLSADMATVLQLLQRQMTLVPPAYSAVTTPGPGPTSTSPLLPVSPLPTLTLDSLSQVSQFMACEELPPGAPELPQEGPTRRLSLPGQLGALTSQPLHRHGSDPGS
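Note: peak tail current of the secondary pulse compared with the same well before compound.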

Structure (SMILES)	hERG current change (%, negative = inhibition) at 10uM
CN(CC(=O)Nc1ccc(Cl)c(Cl)c1)C(=O)/C=C/c1ccc(F)cc1	1.66%
O=C(Cc1cccs1)N/N=C/C(Br)=C/c1ccccc1	10.1%
S=c1[nH]ncn1/N=C/c1ccc(N2CCOCC2)cc1	14.9%
Br.CCCn1c(=N)n(CC(=O)c2ccc(OCC(=O)OC)cc2)c2ccccc21	-52.7%
Cc1ccc(C(=O)N/C(=C/c2ccco2)C(=O)NCCCn2ccnc2)cc1	-64.7%
CN=C1CN(O)C(c2ccccc2)=c2cc(Cl)ccc2=N1	18.6%
CC(=O)C[C@H]1c2cc(C(F)(F)F)ccc2S(=O)(=O)N1C1CCCC1	-12.1%
CCCc1ccc(S(=O)(=O)N2CCN(C(C)C(=O)NCc3ccc(OC)cc3)CC2)cc1 (centres unmarked)	-57.4%
O=C(c1cc2cc(F)ccc2[nH]1)N1CCN(Cc2ccc3c(c2)OCO3)CC1	-0.31%
COc1ccc(/C=N/N2C(=O)CN(C(=O)c3ccccc3)C2c2ccc(OC)cc2)cc1 (centres unmarked)	-4.19%
COc1ccc(S(=O)(=O)NCC2CCCN(Cc3cccnc3)C2)cc1 (centres unmarked)	-47.7%
O=C(CCC(=O)Nc1ccccc1Cl)N/N=C/c1ccccc1	16.5%
COc1ccc(C(CNC(=O)C(C)(C)Oc2ccc(Cl)cc2)N2CCCCC2)cc1 (centres unmarked)	-53.8%
O=C(NCSc1ccnc(SCNC(=O)c2ccccc2)n1)c1ccccc1	-28%
N#Cc1ccc(S(=O)(=O)N2CCC(N3CCCCC3)CC2)cc1	-58.3%
C/C(=N\NC(=O)CNC(=O)C1COc2ccccc2O1)c1ccc(Cl)cc1 (centres unmarked)	-17.6%
COc1ccc(/C=N/n2cnc3c([nH]c4ccccc43)c2=O)cc1CO	11.2%
O=C(NCc1ccccc1)c1ccco1	2.34%
C=CCn1c(SCC(=O)Nc2ccc(F)cc2F)nnc1-c1cnccn1	-58.8%
CN(C)c1ccc(C=NCCC2(c3ccccc3)CCOC(C)(C)C2)cc1 (centres unmarked)	15.3%
Cc1ccc(S(=O)(=O)c2nc(-c3cccs3)oc2NCc2cccnc2)cc1	-18.3%
COc1ccc(/C=N/Nc2ncnc3sc(C)c(C)c23)cc1	-8.19%
CN(Cc1ccccc1Cl)C(=O)c1cc2ccccc2o1	-2.37%

Structure (SMILES)	hERG current change (%, negative = inhibition) at 10uM
CN(C(=O)c1cccc(N2C(=O)C3C4C=CC(C4)C3C2=O)c1)C1CCCCC1 (centres unmarked)	0.921%
Cn1cc(CN2CCC(Oc3ccc(C(=O)N4CCCC4)cc3)CC2)cn1	9.86%
CN(C)S(=O)(=O)c1cccc(NC(=O)C2Cc3ccccc3CN2C(=O)c2ccccc2)c1 (centres unmarked)	4.2%
CC(OC(=O)C1CC1)C(=O)Nc1ncc(Cl)cc1Cl (centres unmarked)	18.1%
CCOC(=O)N1CCN(c2nnc(-c3ccc(C)cc3)c3ccccc23)CC1	-70.1%
O=C(CSc1nnc(CNC(=O)c2ccccc2)o1)NCc1ccco1	-0.224%
CCCCCC1CC(CC(=O)Nc2nncs2)C(=O)O1 (centres unmarked)	-8.91%
Cc1cc(C)n(C(=O)CCCC(=O)n2nc(C)cc2C)n1	-4.17%
Cc1cc2cc3c(cc2nc1SCC(=O)N1CCN(C(=O)c2ccco2)CC1)OCO3	-35.3%
N#C/C(=C\c1ccc(F)cc1)C(=O)Nc1ccccn1	2.68%
CC(C)CC1c2[nH]c3ccccc3c2CCN1C(=O)c1cnccn1 (centres unmarked)	3.61%
CC(=O)N1CCC(C(=O)c2ccc(Cl)cc2)CC1	-0.317%
COCCCNCCOCCOc1ccccc1-c1ccccc1.O=C(O)C(=O)O	-29.4%
Cc1ccc(Cl)cc1N1CCN(S(=O)(=O)c2cccc(S(=O)(=O)N3CCCC3)c2)CC1	2.64%
Cc1cc(C)c2nc(-c3ccccn3)cc(C(=O)n3cccn3)c2c1	22.9%
CN1C(N)=NC(=O)/C1=C\c1ccc(Br)cc1	8.35%
C=CCN(c1ccccc1)S(=O)(=O)c1cccc(C(=O)NNC(=O)c2ccncc2)c1	-7.43%
O=C(Nc1c(F)cc(F)cc1Br)c1cc(S(=O)(=O)N2CCN(c3ccccn3)CC2)ccc1F	-15.9%
CCn1c(SCC(=O)Nc2nnc(C)s2)nnc1-c1ccco1	-5.98%
Cc1cccc(C)c1OCc1cc(C(=O)N2CCN3CCCC3C2)no1 (centres unmarked)	-19.5%
O=C(CCc1ccccc1)NNC(=O)c1ccc(NC(=O)c2ccccc2)cc1	2.53%
O=C(Nn1cnnc1)c1ccc(Br)s1	13.9%
CS(=O)(=O)N1CCN(c2ccccc2NC(=O)c2cc3ccccc3o2)CC1	7.78%

Structure (SMILES)	hERG current change (%, negative = inhibition) at 10uM
COC(=O)C1=C(c2ccc(C(C)=O)cc2)C[C@@H]2CC[C@H]1N2C(=O)N1CCCCC1	-16.9%
COc1ccc(CC(=O)N2N=C(C)CC2(O)c2cccnc2)cc1OC (centres unmarked)	-17%
CCOC(=O)C1CCN(C(=O)C2CCN(c3nc4ccc(OC)cc4s3)CC2)CC1	-67.6%
OC(c1ccc(Cl)cc1)C(O)c1nc2ccccc2[nH]1 (centres unmarked)	-2.47%
O=C(NCCSCc1ccc(Cl)cc1)c1cccs1	-63.7%
CCOc1ccc(CCNC(=O)CN(C)S(=O)(=O)c2cccs2)cc1OCC	10.2%
COCCCNC(=O)CCc1c(C)nc2c(c(C)nn2-c2ccc(C)cc2)c1C	-7.71%
COc1ccc(NC(=O)c2cccc3cccnc23)cc1S(N)(=O)=O	29.2%
Cc1ccc(C)c(CSc2ncccc2C(=O)O)c1	6.29%
Cc1oc(-c2ccc(Cl)cc2)cc1C(=O)NC1CCN(Cc2ccccc2)CC1	1.09%
Cc1ccc(C(=O)N2CCN(c3ccccn3)CC2)cc1Cl	-3.65%
COc1ccc(N(CC(=O)N2CCN(c3ccc(Cl)cc3)CC2)S(=O)(=O)c2c(C)n[nH]c2C)cc1	-10.1%
O=C(CN1CCN(S(=O)(=O)c2ccccc2)CC1)Nc1cccc(C(F)(F)F)c1	-56.2%
Cc1ccc(S(=O)(=O)Cc2ccc(C(=O)N3CCCCCC3)o2)cc1	-15.4%
COc1ccc(C(CNS(=O)(=O)c2ccc(F)cc2)N2CCN(C)CC2)cc1 (centres unmarked)	-32.5%
Cc1cc(NCCCN2CCOCC2)n2nc(C)c(-c3ccc(F)cc3)c2n1	-31.1%
CN(C1CCCC1)C1CCN(C(=S)Nc2cc(F)cc(F)c2)CC1	-42%
Cc1ccc(-n2nnc3c(=O)n(CC(=O)NCc4ccccc4)cnc32)cc1	-15.5%
CCn1ccnc1CNCc1ccc(OCC(O)CN(C)Cc2ccccc2)cc1 (centres unmarked)	-11.7%
O=C(Nc1ccc(S(=O)(=O)N2CCCC2)cc1)c1cccc(OC(F)F)c1	-54.3%
C(=N\C(/N=C/c1ccco1)c1ccco1)/c1ccco1	-5.1%
Cn1cc([N+](=O)[O-])c(C(=O)N/N=C/c2cc3c(cc2Br)OCO3)n1	3.63%
O=c1nc(-c2ccccc2)c2ccccc2[nH]1	-1.29%

Structure (SMILES)	hERG current change (%, negative = inhibition) at 10uM
CC1CC(C)CN(c2oc(-c3ccco3)nc2C#N)C1 (centres unmarked)	0.193%
CCc1ccc(NC(=O)c2cnn(-c3ccccc3)c2C2CCNCC2)cc1.Cl	-60%
O=C(CN1CCCC1)N1CCCc2c1c(=O)oc1ccc(OCc3ccccc3)cc21	-65.6%
CSCCC(NS(=O)(=O)c1ccccc1)C(=O)OCc1cc(=O)oc2cc(O)ccc12 (centres unmarked)	-57.3%
O=C(Cc1ccccc1)NCc1ccc2c(c1)OCO2	3.22%
O=C(NC1CC2CCCC(C1)N2S(=O)(=O)c1ccccc1)C1CCCCC1 (centres unmarked)	-2.61%
C=CCn1c(SCC(=O)Nc2c(C)n(C)n(-c3ccccc3)c2=O)nc2sc(C)c(-c3ccccc3)c2c1=O	-54%
CSc1ccc(CN2CCCC(CNC(=O)c3ccc(F)cc3)C2)cc1 (centres unmarked)	-70.8%
O=C(CCC(=O)N1CCN(c2cccc(Cl)c2)CC1)c1cccs1	-56.8%
COc1ccccc1Nc1nc(N)nc(CN2CCOCC2)n1	10.1%
O=C(NC1CCN(S(=O)(=O)c2ccc(Cl)cc2)CC1)c1cccnc1	0.584%
CCN(CC)S(=O)(=O)c1ccc2c(c1)nc(SCC(N)=O)n2-c1ccc(OC)cc1	-77.7%
O=C1c2ccccc2-c2c1cccc2C(=O)N1CCN(C(=O)c2ccco2)CC1	-71.1%
COc1ccc(CCNC(=O)/C=C\c2ccccc2)cc1OC	-7.74%
Cc1ccc2ncnc(Oc3ncccc3NC(=O)C(C)(C)C)c2c1	13.8%
O=C(c1cccc(S(=O)(=O)N2CCc3ccccc32)c1)N1CCc2ccccc2C1	-13%
CC1CC(C)CN(c2nc(NCc3ccco3)nc(N)c2[N+](=O)[O-])C1 (centres unmarked)	-27.4%
Cc1ccc(S(=O)(=O)N2CCCC(C(=O)NC3CCCC3)C2)cc1Cl (centres unmarked)	17.8%
CCN1CCC[C@H]1CNC(=O)c1c(OC)ccc(Br)c1OC.Cl	-12.2%
O=C(CN(c1ccc2c(c1)OCCO2)S(=O)(=O)c1ccccc1)NCc1ccco1	4.37%
